# Results published in the supplement of paper PMC4723716.
# System: Plasmodium falciparum NF54 gametocytes
# Assay: viability index relative to DMSO control (fraction); higher = less gametocyte killing
# Details: 12.5 µM, incubation time: 72 h
# How it was run: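 The viability index was calculated as the gametocyte particle count over the plate mean of solvent-only wells. For this, P. falciparum NF54 gametocytes of every stage (I–V) were held with compound at 12.5 µM for 72 hr at 37°C under low oxygen in 384-well plates. MitoTracker Red CMXRos staining for 20 min was followed by transfer of 5 µl into 40 µl of 500 nM dye in serum-free medium, with three fields imaged after 30 min.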
# [1] = gametocyte stage: Stage I viability index
# [2] = gametocyte stage: Stage II viability index
# [3] = gametocyte stage: Stage III viability index
# [4] = gametocyte stage: Stage IV viability index
# [5] = gametocyte stage: Stage V viability index
Structure (SMILES),viability index [1],viability index [2],viability index [3],viability index [4],viability index [5]
CCCN(CCC)CC(O)COc1ccccc1C(=O)Nc1ccccc1 (stereo not given),0.0829,0.175,0.46,0.593,0.516
CSc1ccccc1C(=O)Nc1nc(-c2ccccn2)cs1,0.242,0.181,0.321,0.362,0.132
COc1ccc(-c2nonc2NC(=O)c2cccc(Cl)c2)cc1OC,0.27,0.207,0.505,0.684,0.187
Cc1cc(C=C2SC(=Nc3ccccc3)N(C3CCCC3)C2=O)c(C)n1-c1ccc(Cl)cc1,1.05,1.03,1.03,0.894,0.879
CCn1c2c(c(=N)c3c1CCC3)CCCC2,0.441,0.795,0.957,0.962,0.701
CN(C)c1ccc(N=Cc2ccc(N3CCOCC3)cc2)cc1,0.955,0.834,0.927,1.01,0.896
O=C(Nc1ccsc1C(=O)NC1CCCCC1)c1ccc(F)cc1,0.93,0.729,0.965,0.933,0.945
COc1ccc(N2CCN(C(CNC(=O)CC(C)(C)C)c3ccc4c(c3)OCO4)CC2)cc1 (stereo not given),1.04,0.928,1.02,0.826,0.727
COCCNCC(O)Cn1c2ccc(Cl)cc2c2cc(Cl)ccc21 (stereo not given),0.105,0.0937,0.407,0.511,0.429
CCCCOc1ccc(C(=O)Nc2cc(C)on2)cc1,1.02,0.815,0.973,0.942,0.78
c1ccc(Cn2c(N=Nc3c(Nc4ccccc4)ccc4ccccc34)nc3ccccc32)cc1,0.00884,0.0106,0.058,0.149,0.209
c1ccc(-c2ccc(-c3nc4ccccc4[nH]3)cc2)cc1,0.527,0.768,0.867,0.784,0.967
CCCCCCn1c(=N)n(CC(O)COc2cccc(C)c2)c2ccccc21 (stereo not given),0.0787,0.0425,0.0828,0.149,0.0779
O=C(Nc1ccc(Br)cc1)Nc1cccc(Cl)c1,0.341,0.542,0.816,0.936,0.451
O=C(NC(c1ccccc1)c1ccc2cccnc2c1O)c1ccccc1 (stereo not given),0.00552,0.029,0.0453,0.103,0.0769
COc1ccc(CCn2c(=N)c(C(=O)NCc3cccnc3)cc3c(=O)n4cccc(C)c4nc32)cc1,0.076,0.611,0.917,0.937,1.09
Cc1ccc(Cl)cc1N1CCN(CCCNC(=O)C2CCN(c3nc4ccccc4[nH]3)CC2)CC1,0.158,0.517,0.628,0.426,0.407
COc1ccc(Nc2nc(NN=Cc3ccc(O)cc3)nc(Nc3ccc([N+](=O)[O-])cc3)n2)cc1,0.00437,0.05,0.233,0.142,0
CCOc1ccc2nc(C)cc(Nc3ccc(Br)cc3)c2c1,0.152,0.407,0.828,0.851,0.818
OC(CNC1CCCCC1)Cn1c2ccc(I)cc2c2cc(I)ccc21 (stereo not given),0.116,0.0916,0.122,0.168,0.13
O=C(NCCCN1CCC(N2CCCCC2)CC1)C1=Cc2cc(Br)ccc2OC1,0.0935,0.427,0.742,0.699,0.312
CCOc1ccccc1CN1CCc2nc3cc(C(C)(C)C)nn3c(O)c2C1,0.89,0.7,0.583,0.737,0.597
COc1ccc(-c2nc(N3CCN(C(=O)C4CCCCC4)CC3)c3c4c(sc3n2)CCCC4)cc1,1.05,0.922,1.06,0.915,0.779
CCOC(=O)c1cnc2c(C)cc(C)cc2c1Nc1ccc(OC)c(OC)c1,1.09,0.998,1.19,0.845,0.978
Cc1cccc(N2C(=O)C3C(C2=O)C2(c4ccccc4)C(=O)C3(c3ccccc3)C(c3ccc4c(c3)OCO4)=C2c2ccc3c(c2)OCO3)c1 (stereo not given),1.16,0.896,1.08,0.886,1.03
COc1ccc(C(=O)NC(c2ccc(Cl)cc2Cl)c2cc(Cl)c3cccnc3c2O)cc1 (stereo not given),0.0262,0.0341,0.0814,0.136,0.0779
CCCCCCOC(=O)C1=C(C)NC(=O)NC1c1ccccc1F (stereo not given),0.924,0.896,1.03,1.04,1.13
Oc1ccc2ccccc2c1CNc1nc2ccccc2[nH]1,0.0376,0.182,0.512,0.462,0.273
OC1=C2C(=Nc3ccccc3SC2c2ccc(Br)cc2)c2ccccc21 (stereo not given),0.755,0.751,1.04,0.801,0.857
